A selection: hits, their analogues and other compounds. The true share with any hit is near 11%.
HEK cytotox = cytotoxic compounds in HEK 293 cells; HEK 293 viability, ATP luminescence (CellTiter-Glo), 48-72 h; Potency, µM (doses to about 115 µM), inactives show at the top dose activity change, negative = cytotoxicity, hits mostly inhibitors; 94,000 compounds, 6.6% hits; further: on the % scale 0 is the no-effect control and ±100 the full control effect; nearly all actives have a fitted effect of over 60% in size
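qHTS cytotoxicity; HEK 293, 250 cells/well; compound pinned; 48 or 72 hr, 37 degree Celsius, 5% CO2, 95% humidity; CellTiter-Glo, 10 min RT; luminescence (ATP).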
NIH3T3 tox = kills NIH 3T3 cells; NIH 3T3 viability, CellTiter-Glo ATP luminescence, 48-72 h; Potency, µM (series often up to 96.7 µM), without a hit: at the highest dose activity change, negative = cytotoxicity, most hits filed as inhibitors; 94,000 compounds, 4.3% hits; further: on the % scale 0 is the no-effect control and ±100 the full control effect; nearly all actives have a fitted effect of over 55% in size
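Cells were seeded at 400 per well, treated with pin-transferred compound, and kept 48 or 72 hr at 37 °C before CellTiter-Glo addition and luminescence imaging of cellular ATP.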
NPR1 antag = antagonists of human natriuretic peptide receptor Npr1. AID 1347048. HEK293 hNpr1 GloSensor cGMP, ANP-stimulated luminescence. Potency, µM (series often up to 46.3 µM), for inactives: top-dose activity change, negative = inhibition, most hits filed as inhibitors. 76,000 compounds, 1.6% hits; calls by dose curve; further: on the % scale 0 is the no-effect control and ±100 the full control effect; nearly all actives have a fitted effect of over 60% in size
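Compound pre-incubated 30 min at room temperature on GloSensor-loaded HEK293 cells stably carrying hNpr1 and the pGS-40F cGMP biosensor. Stimulation uses hNppA at 0.1 nM final; luminescence is taken at baseline and 20 min post-agonist.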
FLuc inh-1 = inhibitors of firefly (Photinus pyralis) luciferase; purified P. pyralis luciferase, luminescence, biochemical; P08659; AID 1347043; Potency, µM (top dose mostly 115 µM), most hits filed as inhibitors; 76,000 compounds, 2.5% hits; further: on the % scale 0 is the no-effect control and ±100 the full control effect; nearly all actives have a fitted effect of over 65% in size
Target sequence (P08659 whole entry, looked up): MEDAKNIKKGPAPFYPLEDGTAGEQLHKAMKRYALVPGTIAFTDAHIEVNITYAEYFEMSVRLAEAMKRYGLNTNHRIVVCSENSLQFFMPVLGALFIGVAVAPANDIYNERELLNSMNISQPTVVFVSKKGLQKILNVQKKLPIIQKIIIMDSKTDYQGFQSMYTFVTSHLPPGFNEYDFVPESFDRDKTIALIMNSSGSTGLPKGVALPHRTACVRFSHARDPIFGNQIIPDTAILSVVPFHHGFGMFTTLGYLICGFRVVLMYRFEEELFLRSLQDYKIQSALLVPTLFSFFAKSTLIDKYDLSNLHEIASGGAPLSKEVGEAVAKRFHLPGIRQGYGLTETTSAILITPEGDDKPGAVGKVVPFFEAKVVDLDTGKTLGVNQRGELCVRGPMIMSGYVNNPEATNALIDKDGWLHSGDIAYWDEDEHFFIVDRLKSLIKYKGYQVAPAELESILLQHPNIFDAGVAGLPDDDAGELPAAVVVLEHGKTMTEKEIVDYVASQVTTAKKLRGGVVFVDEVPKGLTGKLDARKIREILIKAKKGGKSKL
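Purified P. pyralis luciferase (10nM final) in 50mM Tris acetate pH 7.5, 10mM Mg acetate, 0.01% Tween-20, 0.05% BSA with 10uM D-luciferin and 10uM ATP. Compounds titrated qHTS. Luminescence imaged on CCD.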
FLuc SDR no ATP = stabilizes firefly luciferase without ATP; shares compounds with FLuc inh-1; Purified FLuc-C-HiBiT, Nano-Glo HiBiT luminescence, no ATP; Potency, µM (top dose mostly 32.7 µM), for inactives: at the highest dose activation (signal gain), hits mostly activators; 1,300 compounds, 7.8% hits; further: nearly all actives have a fitted effect of over 55% in size
FLuc SDR ATP = stabilizes firefly luciferase with ATP present; shares compounds with FLuc inh-1; purified FLuc-C-HiBiT + ATP, HiBiT complementation luminescence; Potency, µM (highest dose often 32.7 µM), for the others: at the highest dose activation (gain of signal), most hits filed as activators; 1,300 compounds, 8.7% hits;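 further: signal reports ligand binding via conformational change of the enzyme rather than luciferase catalysis; % of control where 0% means no effect; nearly all actives have a fitted effect of over 55% in size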
FLuc inh-2 = inhibitors of firefly luciferase enzymatic activity; shares compounds with FLuc inh-1; purified FLuc-C-HiBiT enzyme, luciferin luminescence; Potency, µM (highest dose often 32.7 µM), for the others: top-dose activity change, negative = inhibition, hits mostly inhibitors; 1,300 compounds, 42% hits; further: on the % scale 0 is the no-effect control and ±100 the full control effect; nearly all actives have a fitted effect of over 70% in size
* hit, by the source's call; [ ] = another dose, or the depositor's remark. Unless noted, the call rests on the fitted dose curve; in most records, active means well fitted curve in the direction sought with a large enough effect; inconclusive means small, poorly fitted or top-dose-only effect, or another doubt; inactive means no such curve, though single readings can be large; an effect the other way counts as inactive or inconclusive. Potency means the concentration at half of the fitted maximal effect.

Screening COc1ccc(-c2noc([C@@H]3Cc4nc[nH]c4CN3C(=O)c3ccc(F)cc3)n2)cc1 returned HEK cytotox inconclusive, NIH3T3 tox inconclusive, NPR1 antag -10%[70.6 µM] and FLuc inh-1 inconclusive.
`O=C(c1ccc(Cl)nc1)N1CCN(Cc2ccccc2-c2cccnc2)CC1` gave HEK cytotox inconclusive and NIH3T3 tox -30%.
Screening Cc1ccccc1CN1CC[C@H](c2nc3ccccc3s2)C1 returned HEK cytotox 71µM*, NIH3T3 tox inconclusive, NPR1 antag -26%[70.6 µM], FLuc inh-1 7.9µM*, FLuc SDR no ATP 12%[49.3 µM], FLuc SDR ATP 10%[49.3 µM] and FLuc inh-2 inconclusive.
For COc1ccc(-c2noc(Nc3ccc(C)c(C)c3)n2)cc1 the results were HEK cytotox 40µM*, NIH3T3 tox inconclusive, NPR1 antag -19%, FLuc inh-1 8.9µM*, FLuc SDR no ATP 20%, FLuc SDR ATP 12% and FLuc inh-2 inconclusive.
Screening CCC(C)NC(=O)C1COC2(CCN(C(=O)c3cccc(Cl)c3)CC2)N1C(=O)c1ccccc1C (stereo unspecified) returned HEK cytotox inconclusive, NIH3T3 tox -21%, NPR1 antag 2% and FLuc inh-1 inactive.
Screening O=C(O)[C@@H]1CN(Cc2ccccc2)C[C@@H]1C(=O)N1CCc2ccccc21 returned HEK cytotox inactive, NIH3T3 tox -1%, NPR1 antag 1%, FLuc inh-1 inactive, FLuc SDR no ATP 13%, FLuc SDR ATP 9% and FLuc inh-2 1%.
`COc1ccc2nc([C@H]3CCN(Cc4ccc(C(=O)O)cc4)C3)[nH]c2c1` gave HEK cytotox -2%[172 µM], NIH3T3 tox -5%[174 µM], NPR1 antag 6%[70.6 µM] and FLuc inh-1 inconclusive.
`CCCN1CCCC12Cc1ccccc1CN(C(=O)CC)C2` (stereo unspecified) gave HEK cytotox -11% and NIH3T3 tox 5%.
For O=C(NCc1cccc(Cl)c1)c1cc(-c2cc(Cl)cc(Cl)c2)c2nncn2n1 the results were HEK cytotox -15% and NIH3T3 tox -29%.
`O=C(COc1ccccc1)N1CCC(Cc2nc(-c3ccncc3)n[nH]2)CC1` gave HEK cytotox -5%, NIH3T3 tox -30%, NPR1 antag 2% and FLuc inh-1 inactive.
`COc1cccc(CN2C(=O)OC3(CCN(Cc4ccc5c(c4)CCO5)CC3)C2(C)c2cccnc2)c1` (stereo unspecified) gave HEK cytotox inconclusive, NIH3T3 tox inconclusive, NPR1 antag 2% and FLuc inh-1 inactive.
`Cc1ccc(NC(=O)N2CCC(CCNC(=O)C3CC3)CC2)cc1` gave HEK cytotox inconclusive, NIH3T3 tox -19%, NPR1 antag -5%, FLuc inh-1 10µM*, FLuc SDR no ATP inconclusive, FLuc SDR ATP inconclusive and FLuc inh-2 inconclusive.
For COc1ccc(-c2nc3ccccc3o2)cc1NC(=O)c1cccnc1 the results were FLuc SDR no ATP 18%, FLuc SDR ATP 11% and FLuc inh-2 inconclusive.
Screening OCCC#Cc1ccc(CN2CCC(CO)(Cc3ccccc3Cl)CC2)cc1 returned HEK cytotox inconclusive, NIH3T3 tox inconclusive, NPR1 antag -5% and FLuc inh-1 inactive.
For Cc1nn(-c2ccc(C(C)C)cc2)c(C)c1[C@@H]1C=C[C@@H](NC(=O)COCC(=O)O)C1 the results were HEK cytotox -19%[172 µM], NIH3T3 tox inconclusive, NPR1 antag 1%[70.6 µM], FLuc inh-1 35µM*, FLuc SDR no ATP 17%[49.3 µM], FLuc SDR ATP 13%[49.3 µM] and FLuc inh-2 inconclusive.
`CCNC(=O)C1CCc2ncc(-c3ccsc3)n2C1` (stereo unspecified) gave HEK cytotox 2%, NIH3T3 tox -4%, NPR1 antag 0% and FLuc inh-1 inactive.
For CCN1c2cc(C(=O)Nc3ccc4c(c3)OCCO4)ccc2C(=O)N2CCCC21 (stereo unspecified) the results were HEK cytotox inconclusive, NIH3T3 tox inconclusive, NPR1 antag -8%, FLuc inh-1 5µM*, FLuc SDR no ATP 27%, FLuc SDR ATP 16% and FLuc inh-2 inconclusive.
CCc1ccc(-c2nc(CSCC(=O)NCc3ccc(C)cc3)c(C)o2)cc1 was read as FLuc SDR no ATP 19%, FLuc SDR ATP 12% and FLuc inh-2 inconclusive.
CC(C)(C)NC(=O)Cn1ccn2nc(-c3ccccc3)c(CO)c2c1=O was read as HEK cytotox 0%, NIH3T3 tox inactive, NPR1 antag 5% and FLuc inh-1 inactive.
For Cn1ccnc1C(=O)N1CCCC(c2nn(C)c(=O)n2C2CCCC2)C1 (stereo unspecified) the results were HEK cytotox -1% and NIH3T3 tox -11%.
Cc1ccc(-n2ncc3c(NC4CCCC4)ncnc32)cc1 was read as FLuc SDR no ATP inconclusive, FLuc SDR ATP inconclusive and FLuc inh-2 0.62µM*.
Screening Cc1ccc(C(=O)NCCn2cccc2-c2nc(-c3ccc4c(c3)OCO4)no2)cn1 returned HEK cytotox 28µM*, NIH3T3 tox inconclusive, NPR1 antag -25%, FLuc inh-1 13µM*, FLuc SDR no ATP 26%, FLuc SDR ATP 17% and FLuc inh-2 inconclusive.
Screening c1csc(CN2Cc3[nH]cnc3C[C@H]2c2nc(-c3ccncc3)no2)c1 returned HEK cytotox inconclusive, NIH3T3 tox inconclusive, NPR1 antag -28%[70.6 µM] and FLuc inh-1 inactive.
Screening CC1Oc2ccc(NC(=O)c3ccc(F)cc3F)cc2CN(CCc2ccccc2)C1=O (stereo unspecified) returned HEK cytotox inconclusive, NIH3T3 tox -26%, NPR1 antag 3% and FLuc inh-1 inactive.
Screening CN(CCO)c1ccc(-c2nc(CCCc3ccccc3)no2)cn1 returned HEK cytotox inconclusive, NIH3T3 tox -29%, NPR1 antag 0%, FLuc inh-1 6.3µM*, FLuc SDR no ATP 15%, FLuc SDR ATP 14% and FLuc inh-2 inconclusive.

Source: PubChem (National Center for Advancing Translational Sciences (NCATS))
